Measurements reported in PubChem BioAssay AID1159580 (chemical genetic matrix, 2015).
The whole screen tested about 5,500 compounds, of which about 2,000 (36%) were called active. Not shown: some 18% with an inconclusive outcome. Cut-off read from the data, not from the text of the source: active = normalized growth mostly below about 0.91 (no sharp cut-off); inconclusive = no clear call, values can overlap the other calls; inactive = mostly above about 0.92. The list shows a part of the results.

Assay: chemical genetic growth profiling, strain panel (AID 1159580);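 note: tested at 20 µM; growth read once vehicle control cultures reached saturation at 30 °C; 1 = growth at the plate median or of vehicle wells; lower values mean less growth of the strain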
Conditions: S. cerevisiae deletion strains, growth OD
[1] = locus YAL040C, strain CLN3, active compounds read low
[2] = locus YCL061C, strain MRC1 (second series), active compounds read low
[3] = locus YDR363W, strain ESC2, active compounds read low
[4] = locus YER002W, strain NOP16, active compounds read low
[5] = locus YJR075W, strain HOC1, active compounds read low
[6] = locus YMR263W, strain SAP30, active compounds read low
[7] = locus YNL153C, strain GIM3, active compounds read low
[8] = locus YNL175C, strain NOP13, active compounds read low
[9] = locus YNL197C, strain WHI3, active compounds read low
[10] = locus YNL224C, strain SQS1, active compounds read low
[11] = locus YOR083W, strain WHI5 (second series), active compounds read low
[12] = locus YAL021C, strain ccr4, active compounds read low
[13] = locus YAL026C, strain drs2, active compounds read low
[14] = locus YAL030W, strain snc1, active compounds read low
[15] = locus YBL061C, strain skt5, active compounds read low
[16] = locus YBR009C, strain hhf1, active compounds read low
[17] = locus YBR023C, strain chs3, active compounds read low
[18] = locus YBR171W, strain sec66, active compounds read low
[19] = locus YBR231C, strain swc5, active compounds read low
[20] = locus YBR279W, strain paf1, active compounds read low
[21] = locus YCL011C, strain gbp2, active compounds read low
[22] = locus YCL016C, strain dcc1, active compounds read low
[23] = locus YCL061C, strain MRC1, active compounds read low
[24] = locus YCL069W, strain vba3, active compounds read low
[25] = locus YCR088W, strain abp1, active compounds read low
[26] = locus YDL005C, strain med2, active compounds read low
[27] = locus YDL040C, strain nat1, active compounds read low
[28] = locus YDR001C, strain nth1, active compounds read low
[29] = locus YDR069C, strain doa4, active compounds read low
[30] = locus YDR137W, strain rgp1, active compounds read low
[31] = locus YDR159W, strain sac3, active compounds read low
[32] = locus YDR297W, strain sur2, active compounds read low
[33] = locus YDR334W, strain swr1, active compounds read low
[34] = locus YDR335W, strain msn5, active compounds read low
[35] = locus YDR392W, strain spt3, active compounds read low
[36] = locus YEL003W, strain gim4, active compounds read low
[37] = locus YEL037C, strain rad23, active compounds read low
[38] = locus YEL061C, strain CIN8 (second series), active compounds read low
[39] = locus YER015W, strain faa2, active compounds read low
[40] = locus YER016W, strain bim1, active compounds read low
[41] = locus YER111C, strain swi4, active compounds read low
[42] = locus YER155C, strain BEM2 (second series), active compounds read low
[43] = locus YFR010W, strain ubp6, active compounds read low
[44] = locus YGL167C, strain pmr1, active compounds read low
[45] = locus YGL173C, strain kem1, active compounds read low
[46] = locus YGL227W, strain vid30, active compounds read low
[47] = locus YGL240W, strain doc1, active compounds read low
[48] = locus YGL253W, strain hxk2, active compounds read low
[49] = locus YHR013C, strain ard1, active compounds read low
[50] = locus YHR027C, strain rpn1, active compounds read low
[51] = locus YHR142W, strain chs7, active compounds read low
[52] = locus YJL092W, strain hpr5, active compounds read low
[53] = locus YJL095W, strain BCK1 (second series), active compounds read low
[54] = locus YJL115W, strain asf1, active compounds read low
[55] = locus YJL129C, strain trk1, active compounds read low
[56] = locus YJL154C, strain vps35, active compounds read low
[57] = locus YJL164C, strain tpk1, active compounds read low
[58] = locus YJL166W, strain qcr8, active compounds read low
[59] = locus YJL187C, strain SWE1, active compounds read low
[60] = locus YKL160W, strain elf1, active compounds read low
[61] = locus YKR026C, strain gcn3, active compounds read low
[62] = locus YKR091W, strain srl3, active compounds read low
[63] = locus YLL001W, strain dnm1, active compounds read low
[64] = locus YLL026W, active compounds read low
[65] = locus YLL041C, strain sdh2, active compounds read low
[66] = locus YLR027C, strain aat2, active compounds read low
[67] = locus YLR221C, strain rsa3, active compounds read low
[68] = locus YLR258W, strain gsy2, active compounds read low
[69] = locus YLR262C, strain YPT6 (second series), active compounds read low
[70] = locus YLR320W, strain mms22, active compounds read low
[71] = locus YLR342W, strain FKS1, active compounds read low
[72] = locus YLR357W, strain rsc2, active compounds read low
[73] = locus YLR370C, strain arc18, active compounds read low
[74] = locus YLR384C, strain iki3, active compounds read low
[75] = locus YML120C, strain ndi1, active compounds read low
[76] = locus YMR058W, strain fet3, active compounds read low
[77] = locus YMR125W, strain sto1, active compounds read low
[78] = locus YMR129W, active compounds read low
[79] = locus YMR205C, strain PFK2, active compounds read low
[80] = locus YMR231W, strain pep5, active compounds read low
[81] = locus YNL071W, strain lat1, active compounds read low
[82] = locus YNL209W, strain ssb2, active compounds read low
[83] = locus YNL248C, strain rpa49, active compounds read low
[84] = locus YNL322C, strain KRE1 (second series), active compounds read low
[85] = locus YNR049C, strain mso1, active compounds read low
[86] = locus YOR001W, strain rrp6, active compounds read low
[87] = locus YOR070C, strain gyp1, active compounds read low
[88] = locus YOR080W, strain dia2, active compounds read low
[89] = locus YOR083W, strain WHI5, active compounds read low
[90] = locus YOR106W, strain vam3, active compounds read low
[91] = locus YOR265W, strain rbl2, active compounds read low
[92] = locus YOR270C, strain vph1, active compounds read low
[93] = locus YOR290C, strain snf2, active compounds read low
[94] = locus YPL051W, strain arl3, active compounds read low
[95] = locus YPL078C, strain atp4, active compounds read low
[96] = locus YPL106C, strain sse1, active compounds read low
[97] = locus YPL240C, strain hsp82, active compounds read low

Measured: normalized growth

CC[N+](CC)(CC)CC
inactive: [1] 1.02 | [2] 1 | [3] 0.99 | [4] 0.989 | locus YGR078C, strain PAC10, active compounds read low 1 | locus YGR229C, strain SMI1, active compounds read low 1.02 | [5] 1.02 | [6] 0.994 | locus YMR307W, strain GAS1, active compounds read low 0.991 | [7] 0.986 | [8] 0.981 | [9] 1.01 | [10] 0.997 | [11] 0.999

CC#CC1(O)CCC2C3CCC4=CC(=O)CCC4=C3C(c3ccc(N(C)C)cc3)CC21C (stereo unspecified)
inactive: [12] 0.982 | [13] 0.996 | [14] 0.989 | [15] 0.999 | [16] 0.998 | [17] 0.993 | [18] 1.01 | [19] 1 | [20] 0.993 | [21] 1 | [22] 1.01 | [23] 1.01 | [24] 1 | [25] 0.997 | [26] 1.01 | [27] 0.997 | [28] 1 | [29] 0.994 | [30] 1.01 | [31] 1.01 | locus YDR195W, strain ref2 1.07 | [32] 0.996 | [33] 1.02 | [34] 0.998 | [35] 0.966 | [36] 0.995 | [37] 0.99 | [38] 1.01 | [39] 0.996 | [40] 0.996 | [41] 1.01 | [42] 1.01 | [43] 1.03 | [44] 1 | [45] 1 | [46] 1.01 | [47] 0.987 | [48] 1 | [49] 0.995 | [50] 1 | [51] 0.997 | [52] 1 | [53] 0.998 | [54] 1.02 | [55] 0.946 | [56] 1 | [57] 0.983 | [58] 0.99 | [59] 1.02 | [60] 0.99 | [61] 0.993 | [62] 0.996 | [63] 1.01 | [64] 0.999 | [65] 1 | [66] 0.997 | [67] 0.988 | [68] 0.996 | [69] 0.96 | [70] 1 | [71] 0.995 | [72] 1.13 | [73] 0.993 | [74] 0.996 | [75] 0.998 | [76] 1.02 | [77] 1.11 | [78] 0.991 | [79] 0.998 | [80] 1 | [81] 1 | [82] 0.993 | [83] 1.07 | [84] 1.01 | [85] 1 | [86] 0.996 | [87] 0.991 | [88] 1.01 | [89] 0.976 | [90] 0.986 | [91] 0.994 | [92] 0.924 | [93] 1.04 | [94] 0.988 | [95] 1.01 | [96] 0.964 | [97] 0.985

CC#C[C@]1(O)CC[C@H]2[C@@H]3CCC4=CC(=O)CCC4=C3[C@@H](c3ccc(N(C)C)cc3)C[C@@]21C
inactive: [1] 0.978 | [2] 0.98 | locus YDR150W, strain NUM1, active compounds read low 0.981 | [3] 1.01 | [4] 1 | [5] 0.965 | [6] 0.984 | locus YNL128W, strain TEP1, active compounds read low 1.04 | [7] 0.951 | [8] 0.983 | [9] 0.998 | [10] 0.979 | locus YNL322C, strain KRE1, active compounds read low 0.965 | [11] 0.991 | locus YPL055C, strain LGE1, active compounds read low 0.99

C=CC[C@]1(O)CCC2C3CCC4=CC(=O)CCC4=C3C=C[C@@]21C (stereo partly specified)
inactive: [12] 0.989 | [13] 0.975 | [14] 0.994 | [15] 0.989 | [16] 0.988 | [17] 0.986 | [18] 0.975 | [19] 0.988 | [20] 0.996 | [21] 1.01 | [22] 0.998 | [23] 0.998 | [24] 0.999 | [25] 0.987 | [26] 0.996 | [27] 0.991 | [28] 0.995 | [29] 0.996 | [31] 0.997 | locus YDR195W, strain ref2 1.05 | [32] 0.985 | [33] 0.997 | [34] 1.01 | [36] 0.992 | [37] 0.995 | [38] 0.993 | [39] 0.997 | [40] 0.996 | [41] 0.998 | [43] 1.01 | [44] 0.992 | [45] 0.99 | [46] 0.995 | [47] 0.989 | [48] 0.985 | [49] 0.935 | [50] 0.996 | locus YHR030C, strain SLT2, active compounds read low 0.992 | locus YHR079C, strain IRE1, active compounds read low 1 | [51] 0.944 | [52] 0.984 | [53] 1 | locus YJL095W, strain BCK1, active compounds read low 0.909 | [54] 0.991 | [55] 0.91 | [56] 0.995 | [57] 1 | [58] 0.982 | [59] 0.993 | locus YJR066W, strain TOR1, active compounds read low 0.946 | [60] 0.984 | [61] 0.977 | [62] 0.996 | [63] 1 | [64] 0.995 | [65] 0.991 | [66] 1 | locus YLR113W, strain HOG1, active compounds read low 0.884 | [67] 0.986 | [68] 0.991 | [71] 0.969 | [72] 0.999 | [73] 0.982 | [74] 1 | [75] 0.98 | [76] 0.993 | [77] 1 | [78] 0.993 | [79] 0.895 | [80] 0.995 | locus YNL183C, strain NPR1, active compounds read low 0.93 | [82] 1 | [83] 1.01 | [84] 0.999 | [85] 0.997 | [86] 0.99 | [87] 0.982 | [88] 0.998 | [89] 0.994 | [90] 1.01 | locus YOR231W, strain MKK1, active compounds read low 0.985 | [91] 0.998 | [92] 0.872 | [93] 0.953 | [94] 0.988 | [95] 1.02 | [96] 1.04 | [97] 0.991 | locus YPL256C, strain CLN2, active compounds read low 0.993
active: [30] 0.806 | [35] 0.551 | [42] 0.815 | [69] 0.804 | [70] 0.838 | [81] 0.817
